In the library only some 3.3% were active in any assay of this set; here they are far more common.
Luciferase inh: firefly luciferase inhibition; Potency, µM (series often up to 57.1 µM), usual class: inhibitors; purified firefly luciferase, luminescence, 8 min; actives 2.2% (n = 72,000); AID 411; note: nearly all actives have a fitted effect of over 40% in size
Target sequence (P08659 whole entry, looked up): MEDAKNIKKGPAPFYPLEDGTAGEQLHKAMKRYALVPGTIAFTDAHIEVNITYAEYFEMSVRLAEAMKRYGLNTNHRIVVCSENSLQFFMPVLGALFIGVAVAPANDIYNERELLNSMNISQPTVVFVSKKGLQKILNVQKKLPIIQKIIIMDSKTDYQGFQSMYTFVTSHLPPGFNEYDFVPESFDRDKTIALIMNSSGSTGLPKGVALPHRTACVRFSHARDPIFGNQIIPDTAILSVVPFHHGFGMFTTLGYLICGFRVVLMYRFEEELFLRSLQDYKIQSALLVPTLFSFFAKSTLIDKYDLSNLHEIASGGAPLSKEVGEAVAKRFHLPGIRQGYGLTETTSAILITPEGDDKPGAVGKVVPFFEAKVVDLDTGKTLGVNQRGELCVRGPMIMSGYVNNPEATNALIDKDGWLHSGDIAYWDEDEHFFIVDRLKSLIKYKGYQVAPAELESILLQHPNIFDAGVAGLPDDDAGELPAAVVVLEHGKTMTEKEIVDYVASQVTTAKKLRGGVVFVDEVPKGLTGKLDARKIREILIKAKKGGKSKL
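Luminescence read-out after 8 min at room temperature; enzyme reaction used luciferin plus 10 uM ATP (linear range) in imidazole buffer pH 7.2 with KCl, MgCl2, Tween 20 and BSA. Each sample was run as a titration.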
HBB splicing: modulators of hemoglobin beta chain splicing | actives 0.06% (n = 65,000) | Potency, µM (highest dose often 46.1 µM), usual class: activators | HBB splicing reporter cell assay, activation; EGFP reporter with mutant IVS2-654 intron; response scale: normalised to 500 nM splice-correcting PNA | AID 925
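Compounds were applied for 2 days to HeLa EGFP-654 cells, 500/well in Optimem with 2% FCS. The reporter's EGFP is disrupted by mis-splicing of beta-globin intron IVS2-654. Readout: summed well GFP fluorescence from 488 nm laser scanning; reference was 500 nM antisense […] 654 PNA.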
UbGFP stabilizer: inhibits proteasome, raising ubiquitin-GFP reporter fluorescence | Ubiquitin-GFP reporter cells, proteasome inhibition, GFP fluorescence; response scale: untreated = 0%, 10 µM MG-132 = 100% | Potency, µM (doses to about 45.9 µM), actives largely listed as activators | 67,000 tested, under 10 active | AID 526; active = well fitted activation curve with a large enough effect, not every such curve was filed as active; inconclusive = small, poorly fitted or top-dose-only effect, or another doubt; inactive = no such curve, though single readings can be large or run the other way
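U2OS cells stably expressing ubiquitin(G76V)-GFP, seeded overnight in 0.5% FBS medium, were exposed to compounds (qHTS, 46 uM to 2.9 nM) for 4 hr at 37 °C. GFP-positive cells were counted by laser cytometry (488 ex/515 em), normalized between basal and 10 uM MG-132.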
Bst PK mod: pyruvate kinase (B. stearothermophilus) modulation | purified pyruvate kinase, luminescence ATP production; ribose 5-phosphate activator present at AC10 | Potency, µM | actives 1.2% (n = 51,000) | AID 361; in the data active = potency below about 11 µM; inconclusive = mostly about 12 µM to 25 µM;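 the screen sought inhibitors and activators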
GFP derepression: epigenetic modulators derepressing GFP locus in mouse cells; mouse C127i GFP locus derepression, cytometry, 30 h; actives 0.09% (n = 68,000); AID 597; Potency, µM (doses to about 46.1 µM)
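Derepression screen: silenced CMV-GFP reporter in murine C127i cells, 30 h compound incubation at 37 C, washed cells imaged by laser-scanning cytometer to enumerate GFP-expressing objects of 20 to 120 um.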
GBA mod: modulators of human glucocerebrosidase; actives 1.1% (n = 48,000); P04062; AID 360; Potency, µM; purified enzyme, resorufin glucoside fluorescence (screen aimed at inhibitors), 20 min; in the data active = potency below about 15 µM; inconclusive = mostly about 16 µM to 33 µM;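 note: the screen sought inhibitors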
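Normal human glucocerebrosidase (0.2 nM final) was assayed with resorufin β-D-glucopyranoside (30 uM final) in 50mM citric acid/KH2PO4, 10mM sodium taurocholate, 0.01% tween-20, pH 5.9. Compounds were titrated; fluorescence (Ex 548, Em 600) read after 20 min at RT.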
A number is an active result; i = inactive; ? = inconclusive; nt = no result shown; [ ] = another dose, or the depositor's remark. Unless noted, calls come from the whole dose curve; as a rule, active = well fitted curve in the direction sought with a large enough effect; inconclusive = small, poorly fitted or top-dose-only effect, or another doubt; inactive = no such curve, though single readings can be large; an effect the other way counts as inactive or inconclusive.

SMILES	Luciferase inh	HBB splicing	UbGFP stabilizer	Bst PK mod	GFP derepression	GBA mod
COc1cccc(NC(=O)c2ccc(CN3CCOCC3)cc2)c1	?	i	i	nt	i	nt
CC(=O)c1ccc(-c2nc3ccccc3n2C)o1	i	i	i	i	i	i
O=C(Nc1ccc2c(c1)OCCO2)c1ccc(Cl)c(S(=O)(=O)N2CCOCC2)c1	i	i	i	i	i	i
CCn1c(SCC(=O)Nc2ccc(N3CCOCC3)c(Cl)c2)nnc1-c1ccc(N)cc1	13µM	i	i	nt	i	i
CCOc1ccc2[nH]c(C)c(CN(C)C)c(=O)c2c1	i	i[0.0738 µM]	i[9.17 µM]	nt	i	nt
COc1cccc(CNc2ccc3c(c2)ncn3C(C)C)c1OC	12.6µM	i	i	nt	nt	nt
Cc1oc(-c2nc3ccccc3n2C)cc1C(=O)c1ccccc1	2.5µM	i	i	3.4	i	i
Cc1nc2cnc(N3CCN(C)CC3)nc2n(C2CC2)c1=O	i[11.4 µM]	i	i	nt	i[9.22 µM]	nt
CC1=C(C(=O)OCCOC(C)C)C(c2cc3c(cc2Br)OCO3)C2=C(CCCC2=O)N1 (stereo not given)	i	nt	i	i	i	11
COc1cccc(OC)c1OCCNC[C@@H]1CSc2ccccc2O1	i	i	i	nt	i	nt
CCCCCOc1ccc(CN2CCOCC2)cc1Cl	25.1µM	i	i	nt	i	nt
O=C(OCc1c(Cl)cccc1Cl)c1ccccn1	i	i	i	3.81	i	i
O=C(O)/C=C(/C(=O)O)[C@]12CCN3CC4=CCO[C@@H]5CC(=O)N[C@@H]1[C@H]5[C@H]4C[C@H]32	i[11.4 µM]	i[9.22 µM]	i[9.17 µM]	nt	i[9.22 µM]	nt
CC(C)(C(=O)O)c1ccc([C@@H](O)CCCN2CCC(C(O)(c3ccccc3)c3ccccc3)CC2)cc1	i	i	i	nt	i	nt
CCOC(=O)c1ccc2nc(NC(=O)c3cccs3)sc2c1	7.9µM	i	i	i	i	i
COc1cccc(OC)c1C(=O)Nc1ccc2c(c1)OCCO2	i	i	i	nt	i	nt
O=C(O)c1ccccc1C(=O)Nc1ccccn1	i	i	i	i	i	i
O=S(=O)(NCc1ccccn1)c1cccc2cccnc12	i	i	i	nt	nt	nt
CCc1ccc2[nH]c(=O)c(CN(CCCN3CCOCC3)C(=O)Nc3ccccc3)cc2c1	i	nt	i	nt	i	i
O=C(CC1Nc2ccccc2NC1=O)c1ccccc1 (stereo not given)	12.6µM	i	i	nt	i	nt
CS(=O)(=O)c1ncc(Cl)c(C(=O)Nc2ccc(N3CCOCC3)cc2)n1	i	i	i	i	i	i
CCOC(=O)C1CCN(c2ncnc3c2oc2ccccc23)CC1	i	i	i	i	i	nt
COc1cccc(-c2cc(=O)c3ccccc3o2)c1N	12.6µM	i	i	nt	i	nt
COc1ccc(OC)cc1	nt	i	nt	nt	nt	nt
O=C(c1ccco1)N1CCC2(CC1)CCN(c1ccncc1)CC2	i[11.4 µM]	i	i	nt	i[9.22 µM]	nt
SMILES	Luciferase inh	HBB splicing	UbGFP stabilizer	Bst PK mod	GFP derepression	GBA mod
Nc1ncnc2c1ncn2[C@@H]1O[C@@H](CO)[C@H](O)[C@@H]1O	i	i	i	nt	i	nt
COc1ccc(NC(=O)N2CC3(CCN(C(=O)c4ccco4)CC3)C2)cc1	i[11.4 µM]	i	i	nt	i[9.22 µM]	nt
Cc1cc(Cl)ccc1OCc1nc(-c2ccc(O)cc2)n[nH]1	?	i	i	nt	i	?
c1ccc(-c2nnc(N3CCN(c4ccccn4)CC3)c3ccccc23)cc1	i	i	i	i	i	13.6
O=S(=O)(c1cccc2cccnc12)N1CCc2ccccc21	i	i	i	1.4	i	i
CN(C)CCCO[C@H]1[C@H]([C@H](O)CO)O[C@H]2OC(C)(C)O[C@@H]21	i	i	i	nt	i	nt
CCCn1c(=N)n(CC(=O)C(C)(C)C)c2ccccc21	i	nt	i	i	i	4.39
COc1ccc(-c2cn3c(C)c(C(=O)Nc4cccc(NC(C)=O)c4)sc3n2)cc1	12.6µM	i	i	i	i	?
CCc1c(C(=O)Nc2ccc(OC)c(Cl)c2)[nH]c(C)c1C(C)=O	i	i	i	3.13	i	i
Cn1c2ccccc2c2c(C(=O)NCC3CCCO3)cn(C3CCCC3)c(=O)c21 (stereo not given)	12.6µM	i	i	nt	i	i
COc1ccc(-c2nc3c(Br)c(N)c(Br)cc3o2)cc1	2.51µM	nt	nt	?	i	nt
Cc1ccc(-c2nnc(N3CCN(c4ccccn4)CC3)c3ccccc23)cc1	i	i	i	i	i	i
Cc1ccc(S(=O)(=O)N2C(=O)CCC2C(=O)Nc2ccc3c(c2)OCCO3)cc1 (stereo not given)	i	i	i	2.28	i	i
COc1ccc(C(=O)N2CCC3(CCN(CC(C)C)CC3)CC2)cc1	i[11.4 µM]	i	i	nt	i[9.22 µM]	nt
C=CCn1c(C)cc(C(=O)COc2ncnc3sccc23)c1C	13µM	i	i	?	i	i
Cn1c(C(=O)NCc2ccco2)cc2c(=O)[nH]c3ccccc3c21	i	i	i	4.41	i	i
COc1ccc(-c2cc(CCCC(=O)NCc3ccccn3)no2)cc1	10µM	i	i	nt	nt	nt
CC1=CC(=C2C(=O)c3ccccc3C2=O)C=C(C)N1Cc1ccco1	12.6µM	i	i	?	i	i
COc1cc(C(=O)Nc2ccc3c(c2)OCCO3)ccc1OC(F)F	15.8µM	i	i	?	i	i
CCOC(=O)C1CCCN(C(=O)c2cc(Nc3ccc(OC)c(OC)c3)nc3ccccc23)C1 (stereo not given)	15.8µM	i	i	i	i	i
CC(=O)N1CCC2(CCCN(c3ccc(-c4ccccc4)cc3)C2)CC1	i[11.4 µM]	i	i	nt	i[9.22 µM]	nt
Cc1c(N=Cc2ccc(Cl)o2)c(=O)n(-c2ccccc2)n1C	i	i	i	i	i	i
COc1ccc(Nc2cc(C(=O)NCCCN3CCN(C)CC3)c3ccccc3n2)cc1OC	25.1µM	i	i	i	i	i
c1ccc2c(c1)oc1c(NCCN3CCOCC3)ncnc12	i	i[0.369 µM]	i	i	i	i
CCOC(=O)N1CCc2c(sc3c2C(=O)NC(c2ccccc2)N3)C1 (stereo not given)	i	i	i	i	i	4
SMILES	Luciferase inh	HBB splicing	UbGFP stabilizer	Bst PK mod	GFP derepression	GBA mod
CCc1nnc(NC(=O)c2cccc(S(=O)(=O)N3CCN(c4ccccc4)CC3)c2)s1	i	i	i	i	i	9.8
CCCCNc1c(CN)cnc2cc(Cl)ccc12	i[11.4 µM]	i[9.22 µM]	i[9.17 µM]	nt	i[9.22 µM]	nt
CC(=C/C=C/C(C)=C/C=C/C=C(C)/C=C/C=C(C)/C=C/C(=O)O)/C=C/C(=O)O	nt	i	nt	nt	nt	nt
CCc1ccc2oc(-c3cc(N)cc(C)c3O)nc2c1	2.5µM	i	i	3.6	i	i
Cc1ccc(S(=O)(=O)N2CCC(C(=O)N[C@@H](C)C(=O)Nc3ccc4c(c3)OCO4)CC2)cc1	i	i	i	i	i	i
CCOCCn1c(-c2ccc(OC)cc2)nc2ccccc21	i	i	i	nt	nt	nt
CC(C)Cc1cc(C(=O)Nc2ccc3c(c2)OCO3)no1	7.94µM	i	i	nt	nt	nt
COCCNc1c(-c2ccc(O)cc2)nc2ccc(Cl)cn12	i	nt	i	i	i	6.9
CC1CCC2C(=O)N3C(CCC(C)[C@@H]3c3ccc(-c4ccco4)cc3)C(=O)N2C1c1cccc(N2CCCC2=O)c1 (stereo not given in full)	nt	i[9.22 µM]	nt	nt	nt	nt
O=C(NCc1cccs1)c1ccc(Cl)s1	i	i	i	i	i	i
COc1ccc(-c2nc3cnc(N4CCNCC4)nc3n(-c3ccccc3)c2=O)cc1	i[11.4 µM]	i	i	nt	i[9.22 µM]	nt
COc1ccc(-c2cn3cc(C)ccc3n2)cc1OC	2.5µM	i	i	1.8	i	nt
